# Data taken from the supplement of paper PMC10338343.
# ± gives the standard deviation. The full ranking holds about 8,200 sequences; the median of “pre-steady-state target cleavage rate” is about 0.024, and the highest 2% start at about 1.3. For the sample, the highest values were picked, then their nearest neighbours and some sequences at random.
# Test system: MIWI (PIWIL1) piRISC loaded with L1MC piRNA (30 nt)
# Assay: pre-steady-state target cleavage rate (min^-1); MIWI and MILI are mouse PIWI proteins and EfPiwi is from a freshwater sponge; tags in brackets are library labels; higher = faster piRNA-guided slicing of the target
# Settings: guide: L1MC piRNA 5'p-UAACUAAAUACUAUGCAAGCUGUAGGUCCU
# In short: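 With or without 500 nM GTSF1 partner protein, 1 nM active affinity-purified piRISC carrying one synthetic guide was mixed with 0.1 nM transcribed, DNA-blocked target RNA library in HEPES–potassium acetate buffer at 33 °C for 0–8 or 0–960 min. Uncleaved targets were sequenced and normalised to depth and to weakly complementary targets, three trials were pooled, and k3 was capped at 0.0001 min^-1. The pre-steady-state cleavage rate came from a burst-and-steady-state fit.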
# [1] = auxiliary factor: 500 nM mouse GTSF1
# [2] = auxiliary factor: none (no GTSF1)
Sequence,pre-steady-state target cleavage rate [1],pre-steady-state target cleavage rate [2]
UCCUGCUACAGUCUUGCAUAGUAUUUAGUUA,0.643 ± 0.033,0.0274 ± 0.005
UCCUGGAUCAGCUUUGCAUAGUAUUUAGUUA,1.05 ± 0.053,0.0153 ± 0.004
UGGACCUACAGCUUGCUAUGUAUUUAGUUA,0.115 ± 0.016,0.00588 ± 0.001
UCCUGGAUGUCCUUGCAUAGUUUUUACUUA,0.00583 ± 0.0041,–
UCGACCUACAGCUUGCAAGUAUUUAGUUA,0.427 ± 0.038,0.00682 ± 0.0023
UCCUGGUACAGCUUGCAUAGUAUUUAGUCUA,0.0829 ± 0.026,0.00718 ± 0.0028
UCCACCUACAGCUUGCAUACUAUAUAGUUA,0.178 ± 0.022,0.0112 ± 0.003
AUGACCUACAGCUUGCAUAGUAUUUAGUUA,1.06 ± 0.03,0.0859 ± 0.013
UCCUGGAUGUGCUUGCAUUGUAUUUAGAUA,0.0181 ± 0.0038,0.0063 ± 0.0025
UCCUCCUACAGCUUGCAUAGUAAAAAGUUA,0.231 ± 0.023,–
UCCUGCAACAGCUUGCAUAGUAUUUAGAAA,0.429 ± 0.059,0.00469 ± 0.0034
UCCUGGAACAGCAUGCAUAGUAUUUAGUAA,0.695 ± 0.061,0.0107 ± 0.0026
UCCACCUACAGCUUGCAUAGUAUUUCAGUUA,0.691 ± 0.081,0.0139 ± 0.0037
UCCUGGUACUGCUUGCAUAGUAAUUAGUUA,0.313 ± 0.047,0.0127 ± 0.0034
UCCUGGAUGUCGAUGCAUAGUAUUUGAGUUA,0.0114 ± 0.0044,–
AGGACCUACAGGAAGCAUAGUAUUUACAAA,0.32 ± 0.064,–

Sequence,pre-steady-state target cleavage rate [1],pre-steady-state target cleavage rate [2]
UCCUGGAUGUGCGUUGCAUAGUAUUUAGUUA,0.28 ± 0.032,0.00987 ± 0.0029
UCCUGGUACAGCAUGCAUAGUAAUUAGUUA,0.457 ± 0.054,0.0118 ± 0.0031
UGGACCUACAGCAAGCAUAGUAUUUAGAAA,0.271 ± 0.031,–
AGGACCUACAGCUUGUAUAGUAUUUAGUUA,1.6 ± 0.061,0.0803 ± 0.015
AGGACCUACAGCUUGGAUAGUAUAUAGUUA,0.736 ± 0.053,0.0336 ± 0.0076
UCCUGGAUCCAGCUUGCAUAGUAUUUAGUUA,1.31 ± 0.081,0.0546 ± 0.016
UCCACGUACAGCUUGCAUAGUAUUUAGUAA,0.521 ± 0.032,0.0319 ± 0.0057
UCCUGGAUGUGCUUGCAUAGUAUUUAGGUA,0.0938 ± 0.016,0.0113 ± 0.0031
UCCACCUACAGCUUGCAAAGUAUUUAGUUA,0.937 ± 0.044,0.0318 ± 0.0069
UCCACCUACUGCUUGCAUAGUAUUUACUUA,0.243 ± 0.025,0.0254 ± 0.0034
UCCUGGAACAGCUUGCAAUGUAUUUAGUUA,0.265 ± 0.02,0.00723 ± 0.0039
UGGACCUACAGCUUGCAUAGUUAAUAGUAA,0.0448 ± 0.01,–
AUGGACCUACAGCUUGCAUAGUAUUUAGUUA,1.34 ± 0.088,0.0872 ± 0.018
UCCUCCCACAGCUUGCAUAGUAUUUAGUUA,1.15 ± 0.04,0.0641 ± 0.012
UCGUCCUACAGCAUGCAUAGUAUUUAGUUA,1.26 ± 0.047,0.0282 ± 0.0049
